# Laboratory results taken from PubChem BioAssay (EPA / NIEHS).
# Active and inactive are the calls of the source. The calls were made as follows: active = hit-call score of the fitted dose curve at least 0.9, where 1 is the maximum; inactive = score below 0.9.
# Read-out: JUN Transcription Factor, JUN (gene 3725)
# Test: LTEA_HepaRG_JUN: Life Technologies and Expression Analysis (LTEA) Assay for JUN Transcription Factor using HepaRG (AID 2283513)
# Conditions: mRNA level, 48 h; actives raise or lower the signal
# Experimental: LTEA_HepaRG is a cell based, multiplexed-readout assay that uses HepaRG, a human liver cell line, with measurements taken at 48 hours after chemical dosing on a 96-well plate.LTEA_HepaRG_JUN is one of 102 assay component(s) measured in the LTEA HepaRG cell culture assay. It is a marker of Cell proliferation, survival, death.Data from the assay component LTEA_HepaRG_JUN was analyzed into 1 endpoint. This assay endpoint, LTEA_HepaRG_JUN, was analyzed with bidirectional fitting relative to DMSO as the negative control and baseline of activity. Using a type of inducible reporter, measures of mRNA induction for gain or loss-of-signal activity can be used to understand regulation of transcription factor activity. To generalize the intended target to other relatable targets, this assay endpoint is annotated to the dna binding intended target family, where the subfamily is basic leucine zipper.
# A total of 1060 chemcials from the ToxCast library were tested in eight-point concentration-response experiments. Cell culture and cytotoxicity assays were conducted at Thermo Fisher Scientific's Custom Services facility (Madison, WI). A single lot of human HepaRG cells (Thermo Fisher Scientific, Frederick, MD) was used for the cell culture experiments. 96-well format collagen type I coated plates of human HepaRG cells were prepared using established methods. Briefly, cryopreserved HepaRG cells were thawed, plated at a density of approximately 100,000 cells/well in HepaRG Thaw, Plate, and General Purpose media (HPRG770, Thermo Fisher Scientific), and incubated for 48 hours. 0.5% DMSO was selected as vehicle control to balance the requisite need of DMSO in HepaRG cultures to maintain differentiation (for example, baseline metabolism, proportions of hepatocytes vs. cholangiocytes), while enabling further hepatic receptor pathway activation (for example, PXR and CAR) in response to chemical exposure. 48 hours after plating, the culture medium was replaced with HepaRG Serum-Free Incudtion Media. Cells were exposed to each test chemical in duplicate and maintained in CO2 incubators for another 48 hours. Chemical plates were thawed to room temperature and 200x concentrations of treatment groups were prepared. 8-point conentration-reponse curves were made with the highest exposure at 100 uM, followed by half-log dilutions, all in 0.5% DMSO. Each test plate contained variouse controls, induction positive controls (1mM phenobarbital), cytotoxicity positive controls ([…] aflatoxin B1), vehicle controls (0.5% DMSO), and total lysis controls (0.5% DMSO). Cell morphology images were taken using an Essen IncuCyte FLR automated microscope, with six 96-well plates imaged in about 24 minutes. Images were captured and exported and JPEG files. Spent culture media was transfered to black-well plates for the LDH assay, and remaining media was sorted at -80 C for later use. Cells were treated with RLT buffer and frozen until shipped for gene expression analysis. Total RNA was isolated from the cell suspension in 75 uL of Buffer RLT (Qiagen, Germantown, MD 20874) by Quintiles/Expression Analysis (Durham, NC) using a custom isolation procedure. Total RNA from each plate well was transferred to a preamplification plate. Fluidigm's 96.96 Dynamic ArrayTM (Fluidigm, Amsterdam, the Netherlands) technology was used for gene expression analyses by quantitative reverse transcription polymerase chain reaction (qRT-PCR, performed by Quintiles/Expression Analysis, Durham, NC)89. Standard TaqManTM Assays (Applied Biosystems/ThermoFisher Scientific, Foster City, CA) were used to assess the expression of 93 genes selected based on their selectivity and sensitivity to important hepatic receptors known to be modulated by environmental chemicals; importance in human hepatocyte functionality; and hepatotoxicity. […]
row,SMILES,outcome
1,O=C(Nc1ccccc1-c1ccc(Cl)cc1)c1cccnc1Cl,inactive
2,CSC(=O)c1c(C(F)F)nc(C(F)(F)F)c(C(=O)SC)c1CC(C)C,inactive
3,Nc1c(Cl)c(F)nc(OCC(=O)O)c1Cl,inactive
4,COC(=O)c1c(C(F)F)nc(C(F)(F)F)c(C2=NCCS2)c1CC(C)C,inactive
5,Cc1nc(N(C)C)nc(OC(=O)N(C)C)c1C,inactive
6,CCNC(=O)NC(=O)C(C#N)=NOC,inactive
7,C=C(C)CN(CC)c1c([N+](=O)[O-])cc(C(F)(F)F)cc1[N+](=O)[O-],inactive
8,O=P(O)(O)CCCl,inactive
9,N#Cc1c[nH]cc1-c1cccc2c1OC(F)(F)O2,inactive
10,O=C(O)c1c(Cl)ccc2cc(Cl)cnc12,inactive
11,CCOc1cc(C(C)(C)C)ccc1C1COC(c2c(F)cccc2F)=N1 (stereo not given),inactive
12,COC(=O)NC(=S)Nc1ccccc1NC(=S)NC(=O)OC,inactive
13,COc1cc(Cl)c(OC)cc1Cl,inactive
14,CC1(C)CCC(=Cc2ccc(Cl)cc2)C1(O)Cn1cncn1 (stereo not given),inactive
15,CNC(=O)N(C)c1nnc(C(C)(C)C)s1,inactive
16,CCSC(=O)N1CCCCCC1,inactive
17,CC(C)(C)C(=O)C(Oc1ccc(Cl)cc1)n1cncn1 (stereo not given),inactive
18,CC(C)N1C(=O)c2ccccc2NS1(=O)=O,inactive
19,COC(=O)NS(=O)(=O)c1ccc(N)cc1,inactive
20,CO/N=C(/C1=NOCCO1)c1ccccc1Oc1ncnc(Oc2ccccc2Cl)c1F,inactive

row,SMILES,outcome
1,O=C1C2CC=CCC2C(=O)N1SC(Cl)(Cl)Cl (stereo not given),inactive
2,COCc1cnc(C2=NC(C)(C(C)C)C(=O)N2)c(C(=O)O)c1 (stereo not given),inactive
3,Cc1ccc(N=CN(C)C=Nc2ccc(C)cc2C)c(C)c1,inactive
4,CS(=O)(=O)c1cc(C(F)(F)F)ccc1C(=O)c1cnoc1C1CC1,inactive
5,CC(C)Oc1cccc(NC(=O)c2ccccc2C(F)(F)F)c1,inactive
6,COP(=S)(OC)SCn1nnc2ccccc2c1=O,inactive
7,N#CN=C1SCCN1Cc1ccc(Cl)nc1,inactive
8,CCCCC(O)(Cn1cncn1)c1ccc(Cl)cc1Cl (stereo not given),inactive
9,Cn1c(-c2ccccc2)cc(-c2ccccc2)[n+]1C,inactive
10,C=CCOC(=O)C(C)(C)OC(=O)c1cc(-n2c(=O)cc(C(F)(F)F)n(C)c2=O)ccc1Cl,inactive
11,COCC(C)N(C(=O)CCl)c1c(C)csc1C (stereo not given),inactive
12,Cc1cnc(C2=NC(C)(C(C)C)C(=O)N2)c(C(=O)O)c1 (stereo not given),inactive
13,CCCN(CC)CC1COC2(CCC(C(C)(C)C)CC2)O1 (stereo not given),inactive
14,CCNP(=S)(OC)O/C(C)=C/C(=O)OC(C)C (stereo not given),inactive
15,CCOP(=O)(OCC)Oc1nc(Cl)c(Cl)cc1Cl,inactive
16,OC(c1ccc(Cl)cc1)(c1ccc(Cl)cc1)C(Cl)(Cl)Cl,inactive
17,CC1(C)CON(Cc2ccccc2Cl)C1=O,inactive
18,Cc1c(COC(=O)[C@@H]2[C@H](/C=C(\Cl)C(F)(F)F)C2(C)C)cccc1-c1ccccc1,inactive
19,CS(=O)(=O)c1ccc(C(=O)C2C(=O)CCCC2=O)c([N+](=O)[O-])c1,inactive
20,COC(=O)N(C(=O)N1CO[C@@]2(C(=O)OC)Cc3cc(Cl)ccc3C2=N1)c1ccc(OC(F)(F)F)cc1,inactive
